{"source": "PubChem BioAssay (NCATS)", "note": "“And” between values parts separate entries of the source, which are not always exact repeats. Equal entries are not always repeated. Results filed as inconclusive are left out. Values without a mark were called inactive. The source made the active and inactive calls. Calls come from the whole dose curve; as a rule, active = well fitted inhibition curve with a large enough effect; inconclusive = small, poorly fitted or top-dose-only effect; inactive = no such curve, though single readings can be large or run the other way. Positions of bridges follow the written chain, without caps; N, C: chain ends. Non-standard residues stand in square brackets, D forms with d. Residues, ends and D or L forms follow the SMILES beside them. ξ: configuration not given here. *: point of attachment. Octanoyl(6-Me) = CCC(C)CCCCC(=O)*; ξThr(3R) = C[C@@H](O)C(N)C(=O)O; dDab = NCC[C@@H](N)C(=O)O; Dab = NCC[C@H](N)C(=O)O"}
{"experiment": "BET inhibitor-based combinations targeting novel dependencies in MECOM-rearranged (r) AML: SET-2 cell line (AID 2202231); note: nearly all actives have a fitted effect of over 35% in size; note: potency is the fitted concentration of half-maximal effect", "conditions": "SET-2 AML cells viability, CellTiter-Glo luminescence, 48 h; viability: active compounds read low, series mostly up to about 46 µM", "excerpt": "Ecotropic viral insertion site 1 (EVI1) is located on chromosome 3q26.2 as part of the MECOM (MDS and EVI1 complex) locus. Under normal hematopoiesis, EVI1 is a regulator of hematopoietic stem cell maintenance and self-renewal and EVI1 levels decrease as the cells differentiate. In approximately 5-10% of de novo acute myeloid leukemia (AML) EVI1 is aberrantly expressed, including Chromosomal inv(3)(q21;q26.2) or t(3;3)(q21;q26.2) alterations (MECOM-r) that account for about 50% of AML with EVI1 overexpression 31. AMLs with high levels of EVI1 have a poor prognosis and an overall survival time averaging between 10-14 months. EVI1 overexpression confers resistance in leukemia cells, highlighting the need to develop new targeted therapies for EVI1 overexpressing AMLs.\nHere, we performed an unbiased chemical drug screening by evaluating the single agent activity of a collection of 2,480 oncology-focused, approved and investigational drugs (NCATS Mechanism Interrogation Plates, MIPE v5.0) against a panel of seven AML cell lines. These included four MECOM-r cell-lines (AML-191, AML-194, UCSD-AML1 and HNT-34) and three non-MECOM-r AMLs (MV4-11, OCI-AML3 and SET-2). Exploiting the mechanistic redundancy built in the library, we identified target-level sensitivities in MECOM-r AML cells and relative activity as compared to other AML subtypes.\nA collection of 2480 mechanistically annotated dugs (MIPE v5.0) was used to screen four 3q26.2 rearranged AML cell lines and three non-3q26.2 rearranged AML cell lines. This library purposely exploits redundancy by including multiple inhibitors of key onco-targets, while simultaneously encompassing mechanistic diversity, targeting more than 800 distinct mechanisms of action. Briefly, cells were seeded in 5 uL of growth media using a Multidrop Combi dispenser into 1536 well white polystyrene tissue culture treated plates (Corning) at a density of 500cells/well. For each cell-line, for each of the 2480 drugs in MIPE v5.0 library, an 11-point dose curve was generated via a 1536 pin-tool. Plates were incubated for 48 hr at standard incubator conditions, covered by a stainless steel gasketed lid to prevent evaporation. Cell viability was determined by luminescence based, Cell Titer Glo assay (Promega). In detail, 3 uL of Cell Titer Glo were added to each well and plates were incubated at room temperature for 15 min with a stainless-steel lid in place. Luminescence readings were taken using a Viewlux (PerkinElmer) with a 2 s exposure time per plate. Compound dose-response curves were normalized to DMSO and empty well controls on each plate. Quantitative drug activity data from dose-response curves was determined utilizing area Under the Curve (AUC) and Z-transformed AUC (Z-AUC, a mean-centering transformation applied to each individual cell-line screened)."}
{"smiles": "CN(C)S(=O)(=O)c1ccc2c(c1)C(=Cc1cc3c([nH]1)CCCC3)C(=O)N2", "viability": "101%"}
{"smiles": "Nc1ccn([C@@H]2CS[C@H](CO)O2)c(=O)n1", "viability": "113%"}
{"smiles": "O=C(/C=C/C#Cc1cccc(NS(=O)(=O)c2ccccc2)c1)NO", "Potency": "0.407 µM (active)"}
{"smiles": "Nc1ncnc2ccccc12", "viability": "115%"}
{"smiles": "CCN1CCN(Cc2ccc(Nc3ncc(F)c(-c4cc(F)c5nc(C)n(C(C)C)c5c4)n3)nc2)CC1", "Potency": "5.9 µM (active)"}
{"smiles": "CC(Oc1ccc(O)cc1)(P(=O)(O)O)P(=O)(O)O", "viability": "109%"}
{"smiles": "COc1ccc(CNC(=O)Nc2ncc([N+](=O)[O-])s2)cc1", "Potency": "26.3 µM (active)"}
{"smiles": "O=C(CCCCCCC(=O)Nc1cccnc1)NO", "Potency": "5.25 µM (active)"}
{"smiles": "C[C@H]1Oc2cc(cnc2N)-c2c(nn(C)c2C#N)CN(C)C(=O)c2ccc(F)cc21", "viability": "98.3%"}
{"smiles": "CCN(CC)CCCC(C)Nc1c2ccc(Cl)cc2nc2ccc(OC)cc12", "note": "(stereo not given)", "Potency": "7.42 µM (active)"}
{"smiles": "O=c1cc(-c2ccccc2)oc2cc(O)cc(O)c12", "viability": "85.1%"}
{"smiles": "CCc1cc(-c2n[nH]c(C)c2-c2ccc3c(c2)OCCO3)c(O)cc1O", "Potency": "14.8 µM (active)"}
{"smiles": "Cn1cnc2c1c(=O)[nH]c(=O)n2C", "viability": "114%"}
{"smiles": "C=CC(=O)Nc1cccc(Nc2nc(Nc3ccc(NC4CN(CCF)C4)cc3OC)ncc2C(F)(F)F)c1", "Potency": "18.6 µM (active)"}
{"smiles": "N#Cc1c(NC(=O)c2cccc3ccccc23)sc2c1CCCC2", "Potency": "0.525 µM (active)"}
{"smiles": "Cc1ccccc1C(C(=O)NC1CCCCC1)N(C(=O)CNc1ccc(C#N)cc1)c1cccc(F)c1", "note": "(stereo not given)", "viability": "109%"}
{"smiles": "C1COC(NC(C2CC2)C2CC2)=N1", "viability": "117%"}
{"smiles": "CC(C)(Cc1ccc2ccccc2c1)NC[C@@H](O)COc1cccc(Cl)c1C#N", "Potency": "18.6 µM (active)"}
{"smiles": "CC1(C)O[C@@H]2C[C@H]3[C@@H]4CCC5=CC(=O)C=C[C@]5(C)[C@@]4(F)[C@@H](O)C[C@]3(C)[C@]2(C(=O)CO)O1", "viability": "115%"}
{"smiles": "C[C@@H]1O[C@@H](O[C@@H]2\\C=C/C=C\\C=C/C=C\\C[C@H](C)OC(=O)/C=C\\[C@H]3O[C@@H]3C[C@H](O)C[C@]3(O)C[C@@H](O)[C@@H](C(=O)O)[C@H](C2)O3)[C@H](O)[C@H](N)[C@@H]1O", "viability": "112%"}
{"smiles": "CN1CCN(Cc2ccc(NC(=O)Nc3ccc(Oc4cc(NC(=O)C5CC5)ncn4)cc3)cc2C(F)(F)F)CC1", "Potency": "0.742 µM (active)"}
{"smiles": "NC(=O)c1ncn([C@@H]2O[C@H](CO)[C@@H](O)[C@H]2O)c1O", "viability": "109% and 121%"}
{"smiles": "Cn1cncc1C(N)(c1ccc(Cl)cc1)c1ccc2c(c1)c(-c1cccc(Cl)c1)cc(=O)n2C", "note": "(stereo not given)", "Potency": "14.8 µM (active)"}
{"smiles": "COc1ccc(C2CC(c3ccccc3)=NN2c2ccc(S(N)(=O)=O)cc2)cc1", "note": "(stereo not given)", "viability": "112%"}
{"smiles": "COc1c(N2C[C@@H]3CCCN[C@H]3C2)c(F)cc2c(=O)c(C(=O)O)cn(C3CC3)c12", "Potency": "14.8 µM (active)"}
{"smiles": "N=C(N)c1ccc2cc(OC(=O)c3ccc(N=C(N)N)cc3)ccc2c1", "viability": "105%"}
{"smiles": "COc1ccc(-c2c(C)nn3c(NCCN4CCOCC4)cc(C)nc23)cc1OC", "viability": "88.4%"}
{"smiles": "CCOC(=O)[C@H]1O[C@@H]1C(=O)N[C@@H](CC(C)C)C(=O)NCCC(C)C", "viability": "108%"}
{"smiles": "CN1C(=O)c2sccc2N(C)c2nc(Nc3ccc(S(N)(=O)=O)cc3)ncc21", "Potency": "6.61 µM (active)"}
{"smiles": "COc1cccc(Nc2c(C(N)=O)cnc3c(C)cc(S(=O)(=O)c4cccc(C(=O)N(C)C)c4)cc23)c1", "viability": "120%"}
{"smiles": "O=C(O)c1ccc(CCCc2ccc(OCCc3ccc(F)cc3)cc2)o1", "Potency": "20.9 µM (active)"}
{"smiles": "COc1cc(N2CCC(N(C)C)CC2)ccc1Nc1ncc(Cl)c(Nc2ccccc2P(C)(C)=O)n1", "Potency": "6.61 µM (active)"}
{"smiles": "O=c1c(-c2ccc(O)cc2)coc2cc(O[C@@H]3O[C@H](CO)[C@@H](O)[C@H](O)[C@H]3O)ccc12", "viability": "119%"}
{"smiles": "CCN1CCCC1CNC(=O)c1cc(S(=O)(=O)CC)c(N)cc1OC", "note": "(stereo not given)", "viability": "122%"}
{"smiles": "Cc1cc2c(cc1C1(c3ccc(C(=O)O)cn3)CC1)C(C)(C)CCC2(C)C", "viability": "114%"}
{"smiles": "O=C1CCCC(=O)C1C(=O)c1ccc(C(F)(F)F)cc1[N+](=O)[O-]", "viability": "111%"}
{"smiles": "Cc1ccc(C(=O)Nc2ccc(CN3CCN(C)CC3)c(C(F)(F)F)c2)cc1C#Cc1cnc2cccnn12", "Potency": "7.42 µM (active)"}
{"smiles": "Cc1cc(Nc2ncnc3ccc(-c4ccc(CNCCS(C)(=O)=O)o4)cc23)ccc1Oc1ccn2ncnc2c1", "viability": "75.4%"}
{"smiles": "c1cc(Nc2cc(C3CC3)[nH]n2)nc(Nc2ccc3nc[nH]c3c2)n1", "Potency": "0.662 µM (active)"}
{"smiles": "CCC(C)CCCCC(=O)N[C@@H](CCN)C(=O)NC(C(=O)N[C@H](CCN)C(=O)N[C@@H]1CCNC(=O)C([C@@H](C)O)NC(=O)[C@@H](CCN)NC(=O)[C@@H](CCN)NC(=O)[C@@H](CC(C)C)NC(=O)[C@H](Cc2ccccc2)NC(=O)[C@H](CCN)NC1=O)[C@@H](C)O", "note": "(stereo partly drawn) ({Octanoyl(6-Me)}-[Dab][ξThr(3R)][dDab][dDab][Dab]F[dL][dDab][dDab][ξThr(3R)]; lactam 4-C)", "viability": "126%"}
